Source: PubChem BioAssay (National Center for Advancing Translational Sciences (NCATS))
D2 ag-1 = human D2 receptor agonism in beta-arrestin assay; 360,000 compounds, 0.084% hits; AID 624465; P14416; activation, % (no concentration beside the values); DiscoveRx PathHunter D2 beta-arrestin, luminescence, 90 min; 100% = 57 uM dopamine signal; in the data active = activation above about 40%; inconclusive = between about 15% and that limit
Target sequence (P14416 whole entry, looked up): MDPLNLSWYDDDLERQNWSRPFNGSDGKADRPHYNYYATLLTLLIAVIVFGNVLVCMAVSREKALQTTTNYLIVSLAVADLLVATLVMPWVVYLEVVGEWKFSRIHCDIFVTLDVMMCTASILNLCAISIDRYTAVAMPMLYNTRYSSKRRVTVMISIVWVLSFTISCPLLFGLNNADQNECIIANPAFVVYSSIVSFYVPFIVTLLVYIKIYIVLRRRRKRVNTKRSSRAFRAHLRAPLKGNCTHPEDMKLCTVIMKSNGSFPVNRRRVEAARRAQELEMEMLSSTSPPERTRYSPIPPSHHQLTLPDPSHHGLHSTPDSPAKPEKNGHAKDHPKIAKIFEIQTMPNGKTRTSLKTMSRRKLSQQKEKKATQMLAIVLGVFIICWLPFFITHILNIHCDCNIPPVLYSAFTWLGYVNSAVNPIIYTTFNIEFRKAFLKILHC
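DiscoveRx PathHunter D2 beta-arrestin cells (2,100/well) attached overnight, then compound-stimulated 90 min at 37 C in HBSS/10 mM HEPES/0.1% Tween-20 buffer; beta-galactosidase complementation read by luminescence after 1 h at ambient temperature. Dopamine 57 uM final (EC100) as control.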
D2 antagonist = antagonists of human D2 dopamine receptor; 340,000 compounds, 2% hits; inhibition, % at 10 µM; HEK293 TREx D2 cells, calcium flux, dopamine EC80; P14416; AID 485344; in the data active = inhibition above about 30%; inactive = below that, where a call was filed; also: 0% is about no effect
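Cells plated overnight at 30 C with tetracycline; no-wash calcium dye, 30–90 min RT; 10 s baseline; compound pinned; 180 s read; EC80 dopamine added; another 180 s read.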
D2 ag-2 = activates the human D2 dopamine receptor. activation, % at 2 µM. P14416. 340,000 compounds, 0.53% hits. HEK293 T-REx D2 cells, calcium flux agonist mode;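 active = activation over 3 SD above normal in the single-dose calcium agonist read, cut at about 30% in these data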; also: 0% is about no effect
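Calcium-flux readout, 1 cycle/sec over 180 s following compound pin transfer, in inducible HEK293 Trex D2 cells (force-coupled); dopamine controls included. Positive calcium responses during this window marked compounds as potential agonists.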
D2 PAM-1 = D2 dopamine receptor (human) potentiation; P14416; HEK293 T-REx D2, calcium flux, EC20 dopamine potentiation; potentiation, % at 10 µM; 340,000 compounds, 0.34% hits; AID 485347;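 active = potentiation over 3 SD above the plate norm, cut at about 30% in these data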; also: 0% is about no effect
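Primary screen. Calcium kinetics in induced HEK293 T-REx D2 cells: compound pre-addition 180 s, EC20 dopamine, 180 s more.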
D2 PAM-2 = positive allosteric modulators of human D2 dopamine receptor; AID 624464; 360,000 compounds, 0.23% hits; DiscoveRx D2 beta-arrestin cells, luminescence, 90 min; 100% = 57 uM dopamine signal; potentiation, % (test concentration not listed); P14416; in the data active = potentiation above about 50%; inconclusive = mostly about 30% to 49%
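PathHunter D2 cells, attached overnight at 37 deg C, received compound in DMSO plus dopamine at EC20 (50 nM final) for 90 min at 37 deg C. Beta-arrestin recruitment was read as luminescence after 1 h with detection reagent at ambient temperature.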
Starred values were filed as active, the others as inactive. Only some compounds are listed: those with a hit (about 2.4% of all), similar ones and a draw of the others.

What do the screens show for `COc1ccc(CN2CCN(C(c3ccc(F)cc3)c3ccc(F)cc3)CC2)c(OC)c1OC`?
D2 ag-1: -1.9; D2 PAM-2: -14.5

How did CCOC(=O)c1cccc(NC(=O)COc2ccc([N+](=O)[O-])cc2)c1 do in these assays?
D2 ag-1: -0.1; D2 PAM-2: -16.7

What do the screens show for `Cc1ccc(NC(=O)C(=O)NCC(c2cccnc2)N2CCc3ccccc32)cc1Cl` (stereo unspecified)?
D2 ag-2: -1.0; D2 PAM-1: 15.7

Results for O=c1cc(CN2CCN(Cc3ccccc3)CC2)c2ccc(O)cc2o1 ?
D2 ag-1: -4.9; D2 antagonist: 4.3; D2 ag-2: -0.6; D2 PAM-1: -18.9; D2 PAM-2: -24.2

What do the screens show for `O=C(c1cccs1)N(Cc1ccco1)Cc1cc2ccccc2[nH]c1=O`?
D2 ag-1: -2.3; D2 antagonist: 59.8*; D2 ag-2: 1.0; D2 PAM-1: -21.5; D2 PAM-2: -4.1

How did Cc1c(NS(=O)(=O)c2cccc(C(=O)OCC(=O)N(C)C3CCCCC3)c2)c(=O)n(-c2ccccc2)n1C do in these assays?
D2 ag-1: 3.9; D2 antagonist: 17.4; D2 ag-2: -0.2; D2 PAM-1: -3.1; D2 PAM-2: -4.7

What do the screens show for `COc1ccc(NC(=O)C2CCN(S(=O)(=O)c3ccc4[nH]c(=O)ccc4c3)CC2)c(OC)c1`?
D2 ag-2: 0.2; D2 PAM-1: 10.3

What do the screens show for `O=C(CN1CCN(c2ccccc2)CC1)Nc1cccc(C(F)(F)F)c1`?
D2 ag-1: -0.5; D2 antagonist: 21.2; D2 ag-2: 2.1; D2 PAM-1: -31.3; D2 PAM-2: -21.2

What do the screens show for `CCC(=O)Nc1ccc(NC(=O)c2ccccc2)nc1`?
D2 ag-1: -1.5; D2 antagonist: 31.7*; D2 ag-2: -0.2; D2 PAM-1: 1.2; D2 PAM-2: -2.0

Results for Cc1ccccc1C(=O)NCCNC(=O)c1ccccn1 ?
D2 ag-1: -4.8; D2 antagonist: -3.1; D2 ag-2: 3.4; D2 PAM-1: 0.4; D2 PAM-2: -7.5

How did COc1ccccc1-[n+]1c(C)cc(/C=C2\Sc3ccccc3N2C)cc1C do in these assays?
D2 ag-1: -7.7; D2 antagonist: -15.6; D2 ag-2: 88.7*; D2 PAM-1: 15.5; D2 PAM-2: -36.4

Results for CCC(CC)C(=O)Nc1nnc(SCc2cc(=O)n3cccc(C)c3n2)s1 ?
D2 PAM-1: 10.3

What do the screens show for `CC(C)N1CCc2c(sc(NC(=O)c3ccc(S(=O)(=O)N(C)C4CCCCC4)cc3)c2C(N)=O)C1`?
D2 ag-2: 2.2; D2 PAM-1: 8.4

How did COc1ccc(C(=O)NC(=S)Nc2ccccc2N2CCOCC2)cc1[N+](=O)[O-] do in these assays?
D2 ag-1: -5.6; D2 antagonist: 39.1*; D2 ag-2: 0.3; D2 PAM-1: 17.9; D2 PAM-2: -33.9

What do the screens show for `Cn1nnnc1SCC(=O)Nc1ccc(Br)cc1Cl`?
D2 ag-1: -2.2; D2 antagonist: 6.6; D2 ag-2: -0.3; D2 PAM-1: 43.7*; D2 PAM-2: 5.7

What do the screens show for `Cc1[nH]c2ccccc2c1CCNS(=O)(=O)c1ccc(S(N)(=O)=O)cc1`?
D2 ag-1: -4.1; D2 antagonist: 54.8*; D2 ag-2: 6.3; D2 PAM-1: -15.8; D2 PAM-2: -6.3

What do the screens show for `O=C(Nc1cccc(S(=O)(=O)N2CCCCC2)c1)c1ccc(N2CCCC2=O)cc1`?
D2 ag-1: -2.2; D2 antagonist: 0.9; D2 ag-2: -0.4; D2 PAM-1: 51.0*; D2 PAM-2: -7.5

What do the screens show for `CC(C)(C)OC(=O)N1CCC[C@H]1C(=O)Nc1ccc(Br)cc1`?
D2 ag-1: 1.7; D2 antagonist: 9.9; D2 ag-2: -0.6; D2 PAM-1: -3.5; D2 PAM-2: -11.5

How did Cc1cc(Nc2ccccc2)c2c([N+](=O)[O-])cc(C)c(C)c2n1 do in these assays?
D2 ag-1: -1.3; D2 antagonist: -14.4; D2 ag-2: -0.7; D2 PAM-1: 39.5*; D2 PAM-2: 18.4

Results for CC(C)c1ccc(NC(=S)N2CCN(Cc3ccccc3)CC2)cc1 ?
D2 ag-1: -2.6; D2 antagonist: -14.7; D2 ag-2: 0.3; D2 PAM-1: 3.0; D2 PAM-2: -4.4

What do the screens show for `CCOC(=O)c1c(NC(=O)CCCOc2ccc(C)cc2)sc2c1CCC(C)C2` (stereo unspecified)?
D2 ag-2: 0.9; D2 PAM-1: -6.1

What do the screens show for `Cn1c(C(=O)NCCCN2CCc3ccccc3C2)cc2c(=O)n(C)c3ccccc3c21`?
D2 ag-1: -1.5; D2 antagonist: 80.5*; D2 ag-2: 0.3; D2 PAM-1: -28.0; D2 PAM-2: -11.9

What do the screens show for `Clc1ccc(Cl)c(OCCN2CCCC2)c1`?
D2 ag-1: 4.4; D2 antagonist: 46.7*; D2 ag-2: 0.8; D2 PAM-1: -14.0; D2 PAM-2: -5.4

How did COc1ccccc1N1CCN(Cc2ccc(-c3ccccc3[N+](=O)[O-])o2)CC1 do in these assays?
D2 ag-1: -0.7; D2 antagonist: 85.6*; D2 ag-2: -1.0; D2 PAM-1: -25.0; D2 PAM-2: -77.2

Results for Cc1c(-c2cccc(NC(=O)c3cccs3)c2)nc2ncccn12 ?
D2 ag-1: -0.9; D2 antagonist: 5.3; D2 ag-2: -0.1; D2 PAM-1: 2.2; D2 PAM-2: -8.1

How did CCCCNS(=O)(=O)c1ccc(NC(=O)Cc2ccc(OC)cc2)cc1 do in these assays?
D2 ag-1: 1.6; D2 antagonist: -3.7; D2 ag-2: 0.1; D2 PAM-1: -7.2; D2 PAM-2: -4.9

How did CCc1ccc(NC(=O)Cn2c(=O)n(CCc3ccccc3)c(=O)c3sc4ccccc4c32)cc1 do in these assays?
D2 ag-2: -1.1; D2 PAM-1: 0.3

How did C/C(O)=C(/C=Nc1ccccc1)C(=O)Nc1ccccc1 do in these assays?
D2 ag-1: -2.5; D2 antagonist: 33.0*; D2 ag-2: 1.2; D2 PAM-1: 11.0; D2 PAM-2: -0.9

What do the screens show for `COC(=O)c1[nH]c2ccc(Cl)cc2c1NC(=O)Oc1ccccc1`?
D2 ag-1: 8.1; D2 antagonist: -14.2; D2 ag-2: 0.2; D2 PAM-1: 5.4; D2 PAM-2: 68.1*

Results for CCOc1cc(C=NN2CCCCCC2)ccc1O ?
D2 ag-1: 2.9; D2 PAM-2: 51.4*

What do the screens show for `O=C1Nc2cc(C(=O)N3CCOCC3)ccc2S/C1=C\c1ccccc1`?
D2 ag-1: -4.2; D2 antagonist: 47.4*; D2 ag-2: 0.8; D2 PAM-1: 13.3; D2 PAM-2: -10.3

What do the screens show for `CCc1ccc(NC(=O)C/C(C)=N/NC(=O)COc2ccccc2C)cc1`?
D2 ag-1: -4.7; D2 antagonist: 39.6*; D2 ag-2: 0.0; D2 PAM-1: -8.1; D2 PAM-2: -9.0

How did CCC(Sc1nnc(-c2ccc(OC)c(OC)c2)c(-c2ccc(OC)c(OC)c2)n1)C(=O)NC1CCCC1 (stereo unspecified) do in these assays?
D2 ag-2: 0.0; D2 PAM-1: 5.0
